Screens from PubChem.
Most compounds without a hit are left out; they make up all but 17% or so of the library.
TDP1 cell CPT: DT40-hTDP1 cell growth loss with CPT; Potency, µM (doses to about 46.2 µM), usual class: inhibitors; chicken DT40 Tdp1-/-;hTDP1 cells + 20 nM CPT, ATP luminescence, 48 h; hit rate 12% among 420,000; AID 686979; also: nearly all actives have a fitted effect of over 55% in size
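Cell growth measured by CellTiter-Glo luminescence after a minimum 48 h, 37 C compound exposure with 20 nM CPT in Tdp1-knockout DT40 cells stably expressing hTDP1, seeded 400/well; qHTS titration format.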
TGFb SMAD3 inh: TGF-b pathway inhibition; HepG2 CAGA-GFP TGF-b/SMAD3 reporter, GFP fluorescence, 18 h; TGF-beta stimulated, 500 pg/mL final; Potency, µM (top dose mostly 46.1 µM), usual class: inhibitors; hit rate 1.2% among 410,000; AID 588855; also: nearly all actives have a fitted effect of over 65% in size
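Using HEPG2 CAGA-GFP reporter cells at 1000 cells/well, we pinned test compounds, stimulated with recombinant TGF-beta (500 pg/mL final) and measured total well GFP after 18 h.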
S2 tox: viability counter-screen for ATXN expression inhibitors | S2 cells (HEK-293 line with an ATXN2-luciferase reporter) viability, CellTiter-Fluor protease fluorescence, 24 h | Potency, µM (series often up to 56.7 µM), actives largely listed as cytotoxic | AID 651635 | hit rate 0.49% among 400,000; also: nearly all actives have a fitted effect of over 40% in size
DT40 TDP1 no CPT: qHTS for Inhibitors of human tyrosyl-DNA phosphodiesterase 1 (TDP1): qHTS in cells in absence of CPT; DT40 Tdp1-/- hTDP1 cells, no CPT, ATP luminescence, 48 h; Potency, µM (titrated, usually from 46.2 µM), actives largely listed as inhibitors; hit rate 15% among 420,000; AID 686978, 2013; also: nearly all actives have a fitted effect of over 55% in size
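A cellular qHTS used chicken DT40 cells lacking endogenous Tdp1 but carrying stably transfected human TDP1. Compounds were applied without camptothecin, and cell growth kinetics were judged by ATP-dependent luminescence after ≥48 hr.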
ATXN2 expr inh: ATXN2 expression inhibition. HEK-293 ATXN2-luciferase reporter, luminescence, 24 h. Potency, µM (titrated, usually from 57 µM), most hits filed as inhibitors. hit rate 0.72% among 360,000; also: nearly all actives have a fitted effect of over 55% in size
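qHTS (up to 57 uM final) was run with 24 h compound exposure of reporter cells at 37 °C. Each well was multiplexed: SteadyGlo luminescence measured ATXN2-luciferase expression after a fluorogenic Gly-Phe-AFC viability readout (25 uM final).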
HepG2 tox: counter-screen for TGF-b inhibitors: cytotoxicity in HepG2 cells; hit rate 0.76% among 410,000; AID 588856; Potency, µM (doses to about 46.1 µM), actives largely listed as cytotoxic; HepG2 CAGA-GFP viability, ATP luminescence, 18 h
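HepG2 CAGA-GFP cells (1000/well, DMEM with 1% FBS) received compound, then TGF-beta at 500 pg/mL final, and were incubated 18 hours at 37 degrees C. Viability was read by CellTiter-Glo luminescence. Media-only wells were set as complete cell-killing and DMSO as no toxicity.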
Of the large screens only hits and unclear results are named; the others gave an inactive call. Calls follow the shape of the dose curve; as a rule, active = well fitted curve in the direction sought with a large enough effect; inconclusive = small, poorly fitted or top-dose-only effect, or another doubt; inactive = no such curve, though single readings can be large; an effect the other way counts as inactive or inconclusive.

COCCn1c(=S)[nH]c2cc(C(=O)N3CCN(Cc4ccccc4)CC3)ccc2c1=O	DT40 TDP1 no CPT inconclusive (no result: TGFb SMAD3 inh, S2 tox, ATXN2 expr inh, HepG2 tox)
Cc1cc(C(=O)CN2CCC(C)CC2)c(C)n1-c1ccccc1F	TDP1 cell CPT inconclusive, DT40 TDP1 no CPT 16µM, ATXN2 expr inh inconclusive
CNc1ncncc1-c1ccccc1C	none (no result: TGFb SMAD3 inh, S2 tox, ATXN2 expr inh, HepG2 tox)
Cc1ccccc1NC(=S)NCc1ccccc1	TDP1 cell CPT 29µM, DT40 TDP1 no CPT 23µM
CCOc1ccccc1NC(=O)Cn1c(=O)n(-c2ccc(Cl)cc2)c(=O)c2oc3ccccc3c21	none (no result: S2 tox, ATXN2 expr inh)
COc1ccccc1CN1CC(C(=O)NCCC2=CCCCC2)CCC1=O (stereo not given)	TDP1 cell CPT inconclusive
COc1ccc(N(CC(=O)NCc2ccc3c(c2)OCO3)S(=O)(=O)c2ccccc2[N+](=O)[O-])c(OC)c1	TDP1 cell CPT 26µM, DT40 TDP1 no CPT inconclusive
O=C(COc1ccccc1[N+](=O)[O-])N/N=C/C=C/c1ccco1	DT40 TDP1 no CPT inconclusive
COc1ccc(/C(N)=N/OC(=O)c2cccc([N+](=O)[O-])c2)cc1OC	none
COc1ccc(OC)c(CNC(=O)c2ccc(C)c(NC(=O)c3nsc4ccccc34)c2)c1	TDP1 cell CPT 18µM, DT40 TDP1 no CPT inconclusive
O=C(Nc1ccncc1)c1cccc(S(=O)(=O)N2CCOCC2)c1	DT40 TDP1 no CPT inconclusive
CC(C)c1ccc(CC(=O)N2CCC2(C)C(=O)NCCC#N)cc1 (stereo not given)	none
CC(O)(c1ccccc1)c1nc(-c2cc3ccccc3o2)cs1 (stereo not given)	TDP1 cell CPT 23µM, TGFb SMAD3 inh inconclusive, S2 tox inconclusive, DT40 TDP1 no CPT 13µM
CCc1ccc(C(O)(C(C)C)C(CN2CCOCC2)c2ccccc2)cc1 (stereo not given)	TDP1 cell CPT 16µM, TGFb SMAD3 inh inconclusive, DT40 TDP1 no CPT 16µM
Cc1sc2nc(CN3CCOCC3)nc(NS(=O)(=O)c3cc(Cl)ccc3Cl)c2c1C	none
CCOc1ccc(S(=O)(=O)n2nc(C)c(S(=O)(=O)N3CCCCC3)c2C)cc1	none
O=C(OCC(=O)C12CC3CC(CC(C3)C1)C2)c1ccccc1O	TDP1 cell CPT inconclusive, DT40 TDP1 no CPT inconclusive
COCCN(C(=O)C1CC(=O)N(Cc2ccccc2)C1)c1nc(-c2ccc([N+](=O)[O-])cc2)cs1 (stereo not given)	TDP1 cell CPT 16µM, DT40 TDP1 no CPT 21µM
CN1CC=C2C(C#N)=C(N)C(C#N)(C#N)[C@H](c3cccc(Cl)c3)C2C1 (stereo not given in full)	TDP1 cell CPT inconclusive, DT40 TDP1 no CPT 23µM
Cc1ccc(NC(=S)N2CCCC(c3nc4ccc(C)cc4[nH]3)C2)c(C)c1 (stereo not given)	TDP1 cell CPT inconclusive, TGFb SMAD3 inh inconclusive, S2 tox inconclusive, DT40 TDP1 no CPT inconclusive
COc1ccccc1CCC(=O)Nc1cc(S(=O)(=O)N2CCCCC2)ccc1N1CCN(C)CC1	TDP1 cell CPT inconclusive, DT40 TDP1 no CPT 20.6µM
CN(C)CCCNc1cc(O)c2ncccc2c1	TGFb SMAD3 inh inconclusive, S2 tox inconclusive, ATXN2 expr inh 20µM, HepG2 tox 7.1µM (no result: TDP1 cell CPT, DT40 TDP1 no CPT)
CC(C)(C)NC(=O)CN(C(=O)CS(=O)CC(=O)Nc1ccc(F)cc1)c1cccc(F)c1 (stereo not given)	none
CCOc1ccc(OCCC(=O)OCC(=O)N2CCN(S(=O)(=O)c3ccc(Cl)cc3)CC2)cc1	TDP1 cell CPT inconclusive, TGFb SMAD3 inh inconclusive, DT40 TDP1 no CPT 23µM
C=CCC[C@H](Cc1ccc(F)cc1)C(=O)OC[C@@H](Cc1c[nH]c2ccccc12)NC(=O)[C@@H](CC=C)CC(=O)N(CCO)Cc1ccccc1	TDP1 cell CPT inconclusive, TGFb SMAD3 inh inconclusive, S2 tox 15.8µM, DT40 TDP1 no CPT inconclusive, ATXN2 expr inh inconclusive
